According to PubChem BioAssay AID1159580 (chemical genetic matrix, 2015):
Values joined by “and” are separate entries in the source; they are usually repeats but may differ in a detail not shown here. Identical values can stand only once. The campaign covered roughly 5,500 compounds. About 2,000 (36%) were called active. Not shown: some 18% with an inconclusive outcome. Rule as the data show it: active = normalized growth mostly below about 0.91 (no sharp cut-off); inconclusive = no clear call, values can overlap the other calls; inactive = mostly above about 0.92. Some of the results follow.

Experiment: chemical genetic growth profiling, strain panel (AID 1159580);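 also: tested at 20 µM; growth read once vehicle control cultures reached saturation at 30 °C; 1 = growth at the plate median or of vehicle wells; lower values mean less growth of the strain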
Details: S. cerevisiae deletion strains, growth OD

Measured: normalized growth

CSc1nc(NC(C)C)nc(NC(C)C)n1
inactive: locus YAL013W, strain DEP1, hits give low values 1.01 | locus YAL021C, strain ccr4, hits give low values 0.969 | locus YAL026C, strain drs2, hits give low values 0.969 | locus YAL030W, strain snc1, hits give low values 0.98 | locus YBL061C, strain skt5, hits give low values 0.968 | locus YBR009C, strain hhf1, hits give low values 0.979 | locus YBR021W, strain FUR4, hits give low values 1.04 | locus YBR023C, strain chs3, hits give low values 0.957 | locus YBR171W, strain sec66, hits give low values 0.954 | locus YBR229C, strain ROT2, hits give low values 0.999 | locus YBR231C, strain swc5, hits give low values 0.961 | locus YBR279W, strain paf1, hits give low values 0.972 | locus YCL011C, strain gbp2, hits give low values 0.966 | locus YCL016C, strain dcc1, hits give low values 0.967 | locus YCL029C, strain bik1, hits give low values 1.01 | locus YCL061C, strain MRC1, hits give low values 0.979 | locus YCL069W, strain vba3, hits give low values 0.975 | locus YCR088W, strain abp1, hits give low values 0.986 | locus YDL005C, strain med2, hits give low values 0.981 | locus YDL035C, strain GPR1, hits give low values 1.02 | locus YDL040C, strain nat1, hits give low values 0.962 | locus YDL074C, strain BRE1, hits give low values 1.01 | locus YDL101C, strain DUN1, hits give low values 1.02 | locus YDL134C, strain PPH21, hits give low values 1 | locus YDL185W, strain tfp1, hits give low values 1.03 | locus YDL192W, strain arf1, hits give low values 1.01 | locus YDR001C, strain nth1, hits give low values 0.979 | locus YDR069C, strain doa4, hits give low values 0.977 | locus YDR101C, strain arx1, hits give low values 1.01 | locus YDR137W, strain rgp1, hits give low values 0.848 | locus YDR150W, strain NUM1, hits give low values 0.994 | locus YDR159W, strain sac3, hits give low values 0.967 | locus YDR162C, strain NBP2, hits give low values 1.02 | locus YDR195W, strain ref2 0.998 | locus YDR297W, strain sur2, hits give low values 0.975 | locus YDR318W, strain mcm21, hits give low values 1.03 | locus YDR334W, strain swr1, hits give low values 0.968 | locus YDR335W, strain msn5, hits give low values 0.969 | locus YDR388W, hits give low values 1.01 | locus YDR392W, strain spt3, hits give low values 0.958 | locus YDR502C, strain sam2, hits give low values 1.01 | locus YEL003W, strain gim4, hits give low values 0.972 | locus YEL037C, strain rad23, hits give low values 0.975 | locus YEL061C, strain CIN8 (second series), hits give low values 0.961 | locus YEL061C, strain CIN8, hits give low values 1 | locus YER015W, strain faa2, hits give low values 0.973 | locus YER016W, strain bim1, hits give low values 0.966 | locus YER110C, hits give low values 1 | locus YER111C, strain swi4, hits give low values 0.977 | locus YER155C, strain BEM2 (second series), hits give low values 0.952 | locus YER155C, strain BEM2, hits give low values 1.01 | locus YER167W, strain BCK2, hits give low values 0.995 | locus YFR010W, strain ubp6, hits give low values 0.978 | locus YGL078C, strain dbp3, hits give low values 1.01 | locus YGL086W, strain mad1, hits give low values 1.01 | locus YGL167C, strain pmr1, hits give low values 0.958 | locus YGL173C, strain kem1, hits give low values 0.964 | locus YGL227W, strain vid30, hits give low values 0.956 | locus YGL240W, strain doc1, hits give low values 0.95 | locus YGL248W, strain PDE1, hits give low values 1.01 | locus YGL253W, strain hxk2, hits give low values 0.973 | locus YGR078C, strain PAC10, hits give low values 1.01 | locus YGR135W, strain pre9, hits give low values 1.01 | locus YGR229C, strain SMI1, hits give low values 1.02 | locus YGR252W, strain gcn5, hits give low values 1.14 | locus YHR013C, strain ard1, hits give low values 0.944 | locus YHR027C, strain rpn1, hits give low values 0.972 | locus YHR030C, strain SLT2, hits give low values 1.02 and 1.03 | locus YHR079C, strain IRE1 (second series), hits give low values 1.01 | locus YHR079C, strain IRE1, hits give low values 1.03 | locus YHR094C, strain hxt1, hits give low values 1 | locus YHR129C, strain ARP1, hits give low values 1.01 | locus YHR142W, strain chs7, hits give low values 0.95 | locus YHR200W, strain rpn10, hits give low values 1.01 | locus YIL066C, strain RNR3, hits give low values 1.03 | locus YIL073C, strain SPO22, hits give low values 1.02 | locus YIL125W, strain kgd1, hits give low values 1.01 | locus YIR030C, strain dcg1, hits give low values 1.02 | locus YJL092W, strain hpr5, hits give low values 0.981 | locus YJL095W, strain BCK1 (second series), hits give low values 0.968 | locus YJL095W, strain BCK1, hits give low values 0.988 and 0.974 | locus YJL115W, strain asf1, hits give low values 0.978 | locus YJL129C, strain trk1, hits give low values 0.962 | locus YJL134W, strain LCB3, hits give low values 1.02 | locus YJL154C, strain vps35, hits give low values 0.977 | locus YJL164C, strain tpk1, hits give low values 0.969 | locus YJL166W, strain qcr8, hits give low values 0.978 | locus YJL168C, strain set2, hits give low values 1 | locus YJL187C, strain SWE1 (second series), hits give low values 1.01 | locus YJL187C, strain SWE1, hits give low values 0.973 | locus YJR043C, strain POL32, hits give low values 1.02 | locus YJR066W, strain TOR1, hits give low values 0.968
